Records with an inconclusive call do not appear. A number with no mark means an inactive call. The source made the active and inactive calls. Calls follow the shape of the dose curve; as a rule, active = well fitted inhibition curve with a large enough effect in the signal ratio in the repeat runs (not every such curve was filed as active); inconclusive = weak or mixed curves, or effect the other way; inactive = no such curve, though single readings can be large or run the other way; the % refers to the signal ratio.
Target: Peroxisome proliferator-activated receptor delta (Homo sapiens) (UniProt Q03181)
Sequence (Q03181 whole entry, looked up): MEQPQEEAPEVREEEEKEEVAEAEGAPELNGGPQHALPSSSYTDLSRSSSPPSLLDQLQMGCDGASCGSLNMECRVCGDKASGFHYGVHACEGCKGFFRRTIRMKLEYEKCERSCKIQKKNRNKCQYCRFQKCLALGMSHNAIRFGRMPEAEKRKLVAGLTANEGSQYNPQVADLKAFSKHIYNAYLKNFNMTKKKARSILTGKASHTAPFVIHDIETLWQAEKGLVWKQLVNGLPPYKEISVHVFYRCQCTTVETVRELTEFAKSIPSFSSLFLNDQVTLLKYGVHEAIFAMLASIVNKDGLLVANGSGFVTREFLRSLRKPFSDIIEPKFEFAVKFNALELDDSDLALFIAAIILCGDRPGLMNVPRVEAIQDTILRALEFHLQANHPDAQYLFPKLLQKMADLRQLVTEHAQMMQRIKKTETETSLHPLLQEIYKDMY
Assay: qHTS assay to identify small molecule antagonists of the peroxisome proliferator-activated receptor delta (PPARd) signaling pathway (AID 743215);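 also: cells stimulated with agonist L165041 at 300 nM final during compound exposure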
Conditions: HEK293H PPARd-UAS-bla, beta-lactamase FRET ratio, antagonist, 17 h; series mostly up to 62 µM; ratio activity, negative = inhibition: at the top concentration
Description: U.S. Tox21 Program National Center for Advancing Translational Sciences [NCATS] NIH Chemical Genomics Center [NCGC] U.S. Environmental Protection Agency [EPA] National Institutes of Environmental Health Sciences [NIEHS] National Toxicology Program [NTP] U.S. Food and Drug Administration [FDA] Tox21 Assay Overview: The peroxisome proliferator-activated receptors (PPARs) are lipid-activated transcription factors of the nuclear receptor superfamily with three distinct subtypes namely PPAR alpha, PPAR delta (PPARd) and PPAR gamma. All these subtypes heterodimerizes with Retinoid X receptor (RXR) and have different physiological functions. […] To identify the compounds that inhibit PPAR-delta signaling, GeneBLAzer PPAR delta UAS-bla HEK293H cell line (Invitrogen, Carlsbad, CA, USA) containing a beta-lactamase reporter gene under the control of an Upstream Activator Sequence (UAS) was used to screen the Tox21 compound library.
Tox21 Assay Protocol Summary: PPARd-bla cells were dispensed at 3000 cells/5uL/well in 1536-well black wall/clear bottom plates using a Multidrop Combi (Thermo Fisher Scientific, Waltham, MA) dispenser. After the assay plates were incubated at 37 C and 5% CO2 for 5 h, 23 nL of compounds dissolved in DMSO, positive controls or DMSO only was transferred to the assay plate by a Pintool station (Kalypsys, San Diego, CA), followed by addition of 1ul L165041 (300 nM, final concentration in the wells). The assay plates were incubated at 37 C for 17 h, and then 1 uL of LiveBLAzerTM B/G FRET substrate was added using a Bioraptr Flying Reagent Dispenser (FRD) workstation (Beckman Coulter, Indianapolis, IN, USA). The assay plates were incubated at room temperature for 2 h and fluorescence intensity was measured by an Envision plate reader (PerkinElmer, Shelton, CT).
% is scaled to controls: 0 for no effect and ±100 for the full control effect; potency is read from the fitted curve at half-maximal effect.

Compared with `COC(=O)Cc1ccccc1`, `Cc1ccccc1` is higher in “ratio activity, negative = inhibition” value: -10.1% for the first, 1.34% for the second.

First: NC(=S)c1c(Cl)cccc1Cl
Second: O=C(O)c1cc(Cl)ccc1Cl
The “ratio activity, negative = inhibition” value of the first is lower: -0.111% for the first, 10% for the second.

Going from `CN(C)C(=O)Nc1cccc(OC(=O)NC(C)(C)C)c1` to `CC(C)c1ccc(NC(=O)N(C)C)cc1`, the “ratio activity, negative = inhibition” value rises from -3.63% to -0.467%.

Compared with `CC(CC(C(N)=O)(c1ccccc1)c1ccccc1)N(C)C` (stereo not given), `CC[N+]1(C)CCCC(OC(=O)C(O)(c2ccccc2)c2ccccc2)C1` (stereo not given) is lower in “ratio activity, negative = inhibition” value: 4.19% for the first, 2.75% for the second.

Going from `CN[C@@H](C)[C@H](O)c1ccccc1` to `CCSCc1ccccc1OC(=O)NC`, the “ratio activity, negative = inhibition” value rises from 2.95% to 12.8%.

First: CN(C)N
Second: CC(C)CCON=O
The “ratio activity, negative = inhibition” value of the first is higher: -1.59% for the first, -3.78% for the second.

Going from `C[C@]12CC[C@H]3[C@@H](CCC4=CC(=O)CC[C@@H]43)[C@@H]1CC[C@@H]2OC(=O)CCc1ccccc1` to `CCC(=O)O[C@@H]1C=C2CCC3C(CCC4(C)C3CC[C@@H]4OC(=O)CC)C2CC1` (stereo not given in full), the “ratio activity, negative = inhibition” value falls from 0.466% to -2.33%.

First: O=C(N/N=C/c1ccc([N+](=O)[O-])o1)c1cc([N+](=O)[O-])cc([N+](=O)[O-])c1O
Second: COC(=O)C1(O)c2ccccc2-c2ccccc21
The “ratio activity, negative = inhibition” value of the first is higher: 0.416% for the first, -20.4% for the second.

Compared with `C=C(C)C(=O)OCCCCOC(=O)C(=C)C`, `CCCC[N+]1(C)[C@@H]2CC(OC(=O)[C@H](CO)c3ccccc3)C[C@H]1[C@@H]1O[C@@H]12` (stereo not given in full) is lower in “ratio activity, negative = inhibition” value: 18.6% for the first, -0.519% for the second.

Going from `O=S(=O)(c1ccccc1)c1ccccc1` to `c1ccc2c(c1)sc1ccccc12`, the “ratio activity, negative = inhibition” value rises from -17.9% to 0.973%.

First: COc1ccc(C(=O)c2c(C)n(CCN3CCOCC3)c3ccccc23)cc1
Second: CCCN(CCC)C(=O)Cc1c(-c2ccc(Cl)cc2)nc2ccc(Cl)cn12
The “ratio activity, negative = inhibition” value of the first is lower: -28.1% for the first, -0.423% for the second.

First: C=CCSSCC=C
Second: CCOP(=O)(SC(C)CC)N1CCSC1=O (stereo not given)
The “ratio activity, negative = inhibition” value of the first is higher: -1.88% for the first, -14.4% for the second.

In the case of `NCCc1cc(O)c(O)cc1O`, the “ratio activity, negative = inhibition” value is reported as 4.2%.

Going from `O=C1NC(=O)C(=O)C(=O)N1` to `O=C(O)c1cc(I)cc(I)c1I`, the “ratio activity, negative = inhibition” value rises from -2.53% [at 80.4 µM] to 14.7% [at 80.4 µM].

Compared with `Clc1ccc2ccccc2c1`, `COc1cc(CC(C)N)c(OC)cc1Br` (stereo not given) is lower in “ratio activity, negative = inhibition” value: 7.9% [at 80.4 µM] for the first, 2.83% [at 80.4 µM] for the second.

Compared with `N#CC(C#N)=C(C#N)C#N`, `O=C(O)C(Cl)(Cl)Br` is lower in “ratio activity, negative = inhibition” value: 1.98% [at 80.4 µM] for the first, -11.1% [at 80.4 µM] for the second.

First: CCC1CCC(=O)O1 (stereo not given)
Second: OCC1CO1 (stereo not given)
The “ratio activity, negative = inhibition” value of the first is higher: 13.2% [at 80.4 µM] for the first, -0.908% [at 80.4 µM] for the second.

In the case of `Nc1cc(Cl)cc(C(=O)O)c1Cl`, the Potency is reported as “inactive”.
With `CCc1cnc(C2=NC(C)(C(C)C)C(=O)N2)c(C(=O)O)c1` (stereo not given) the Potency was “inactive”.
For `O=C1c2ccccc2C(=O)N1SC(Cl)(Cl)Cl`, the Potency was 19.5 µM (active).
With `O=C(O)COc1cc(Cl)c(Cl)cc1Cl` the Potency was “inactive”.
`O=C(CCl)CCl` was tested, and the Potency was “inactive”.

With `Nc1c(Br)cc(Br)c2c1C(=O)c1ccccc1C2=O` the “ratio activity, negative = inhibition” value was 2.96% [at 28.9 µM].

For `C[C@H]1[C@@H]2Cc3ccc(O)cc3[C@@]1(C)CCN2C`, the “ratio activity, negative = inhibition” value was 3.84% [at 226 µM].

From PubChem BioAssay (Tox21)
